Measured values taken from PubChem BioAssay AID2796 (The Scripps Research Institute Molecular Screening Center, 2010).
The campaign covered roughly 320,000 compounds. About 8,000 (2.5%) were called active. The entries come from a sample that favours actives as a whole. A number with no mark means an inactive call. No stated cut-off is given here; in the data, active means activation above about 47%; inactive means the rest.

target: Aryl hydrocarbon receptor (Homo sapiens) (UniProt P35869); assay: AHR activators, primary screen, cell-based, luminescence, luciferase reporter, human (AID 2796); conditions: AHR-responsive luciferase reporter cells, at 5 µM, hits give high values;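 further: 0% = vehicle wells and 100% = reference agonist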
Sequence (P35869 whole entry, looked up): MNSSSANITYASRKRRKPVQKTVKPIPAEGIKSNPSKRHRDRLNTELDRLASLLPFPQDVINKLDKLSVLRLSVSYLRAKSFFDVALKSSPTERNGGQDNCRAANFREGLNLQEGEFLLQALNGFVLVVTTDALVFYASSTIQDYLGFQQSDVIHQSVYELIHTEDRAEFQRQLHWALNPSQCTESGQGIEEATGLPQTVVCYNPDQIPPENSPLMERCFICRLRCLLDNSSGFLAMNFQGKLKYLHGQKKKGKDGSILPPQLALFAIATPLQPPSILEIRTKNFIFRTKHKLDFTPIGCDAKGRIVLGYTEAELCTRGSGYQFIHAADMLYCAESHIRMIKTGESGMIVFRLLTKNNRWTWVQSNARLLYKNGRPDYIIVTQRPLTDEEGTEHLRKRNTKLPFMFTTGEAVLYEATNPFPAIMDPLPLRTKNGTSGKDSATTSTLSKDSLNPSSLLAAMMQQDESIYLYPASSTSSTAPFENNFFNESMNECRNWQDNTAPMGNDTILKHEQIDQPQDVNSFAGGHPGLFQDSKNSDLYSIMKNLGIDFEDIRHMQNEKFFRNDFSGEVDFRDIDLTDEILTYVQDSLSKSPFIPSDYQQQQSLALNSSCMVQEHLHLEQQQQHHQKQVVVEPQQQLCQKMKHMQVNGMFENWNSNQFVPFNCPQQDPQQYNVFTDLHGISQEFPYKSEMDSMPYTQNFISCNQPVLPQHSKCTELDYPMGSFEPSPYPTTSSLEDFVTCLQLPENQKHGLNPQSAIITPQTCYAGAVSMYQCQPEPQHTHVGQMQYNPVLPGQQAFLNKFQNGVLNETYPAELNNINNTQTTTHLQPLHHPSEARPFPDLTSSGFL

First: O=C(NCc1ccc2c(c1)OCO2)C(=O)NCC1OCCN1S(=O)(=O)c1ccc(F)cc1 (stereo not drawn)
Second: CC(C)CNS(=O)(=O)c1ccc(C(=O)Nc2ccc3c(c2)OCO3)cc1
The activation of the first is lower: 1.35% for the first, 9.22% for the second.

Compared with `CC(=O)c1nn(-c2cccc(C(F)(F)F)c2)c(=O)[nH]c1=O`, `C[C@H](CO)N1C[C@H](C)[C@H](CN(C)C(=O)Nc2ccc(C(F)(F)F)cc2)Oc2c(NC(=O)c3ccncc3)cccc2C1=O` is higher in activation: 0.72% for the first, 5.42% for the second.

Going from `COc1ccc(CCNC(=O)CCNS(=O)(=O)c2cc(Br)cnc2N)cc1OC` to `COc1ccc(NC(=O)C(CC(C)C)NS(=O)(=O)c2ccc3c(c2)CCN3C(C)=O)cc1OC` (stereo not drawn), the activation rises from -0.76% to 1.37%.

Going from `O=C(CN(C(=O)CNC(=O)c1cccs1)c1cccc(F)c1)NC1CCCCC1` to `CCc1ccccc1N(CC(=O)NCC1CCCO1)C(=O)CCC(=O)Nc1nccs1` (stereo not drawn), the activation falls from 1.69% to -2.18%.

Going from `Cc1ccc(C(=O)N2CCN(S(=O)(=O)N3CCOCC3)CC2)cc1` to `O=C(Cc1ccc([N+](=O)[O-])cc1)Nc1ccc(C(=O)N2CCOCC2)cc1`, the activation falls from 4.12% to 0.42%.

First: CCC(C)C(=O)Nc1cc([N+](=O)[O-])ccc1Cl (stereo not drawn)
Second: CC(C)(C)C(=O)NCCCNc1ccc([N+](=O)[O-])cc1
The activation of the first is higher: 12% for the first, 2.34% for the second.

Going from `COc1ccc(S(=O)(=O)N2CCC(C(=O)N3CCCC3)CC2)cc1C` to `CSc1ncccc1C(=O)Nc1cccc(S(=O)(=O)N2CCOCC2)c1`, the activation rises from -0.5% to -0.18%.

First: C/C(=N\N)c1c(-c2ccccc2)c2cc(Br)ccc2[nH]c1=O
Second: CNC(=S)N1N=C(c2ccccc2)CC1c1ccc(Br)cc1 (stereo not drawn)
The activation of the first is higher: 2.69% for the first, 1.39% for the second.

First: COc1ccccc1C(=O)NCC(=O)OCC(=O)NNC(=O)c1ccc(Br)cc1
Second: C=CCN(c1ccccc1C(=O)NCC(=O)OCC)S(=O)(=O)c1ccc(C)cc1
The activation of the first is higher: 0.52% for the first, -1.83% for the second.

Going from `Cc1cc2nc3n(c2cc1C)CC1CC(C(=O)NCCC(C)C)N(C)C31` (stereo not drawn) to `COCC(C)n1c(C)cc(C(=O)CSc2cc(C)c3ccccc3n2)c1C` (stereo not drawn), the activation rises from 2.06% to 43.7%.

First: CCOC(=O)[C@H]1[C@H]2COc3ccccc3[C@@H]2N2C(=O)CN(Cc3ccccc3)C(=O)[C@@]12C
Second: CCNC(=O)N(CC)C[C@H]1N[C@@](CC)(C(=O)OC)[C@H]2C(=O)N(Cc3ccccc3)C(=O)[C@@H]12
The activation of the first is higher: 0.71% for the first, -0.15% for the second.

Compared with `CCOC(=O)C1=C(COC(=O)[C@H](C)NS(=O)(=O)c2ccccc2F)NC(=O)NC1C` (stereo partly drawn), `CC(=O)Nc1ccc(S(=O)(=O)NC(C)C(=O)OCCOc2ccc(F)cc2)cc1` (stereo not drawn) is higher in activation: -0.94% for the first, -0.37% for the second.

First: O=C1Nc2ccc(Br)cc2/C1=N/N=C/C1=C(N2CCOCC2)C(=C\c2ccccc2)/CC1
Second: O=C(Nc1ccccc1)c1ccc2c(c1)OCCCO2
The activation of the first is higher: 22.3% for the first, -1.81% for the second.

Going from `O=C(Nc1ccc(NC(=O)c2ccc3c(c2)OCO3)cc1)c1cccc(Cl)c1` to `O=C(Nc1cccc([N+](=O)[O-])c1)c1ccc2c(c1)OCO2`, the activation rises from -2.05% to 14.3%.

Compared with `O=C(Nc1ccncc1)c1cc(-c2ccccn2)nc2ccc(Br)cc12`, `Cc1ccc2nc(-c3ccncc3)cc(C(=O)Nc3ccc4c(c3)OCCO4)c2c1` is higher in activation: 4.97% for the first, 5.93% for the second.

First: CC(NC(=O)Nc1ccc2c(c1)OCO2)c1ccncc1 (stereo not drawn)
Second: Cc1cccc(NC(=O)/C=C/c2ccc3c(c2)OCO3)n1
The activation of the first is higher: 29.5% for the first, -3.06% for the second.

Going from `CCN(C(=O)COC(=O)c1ccc(COc2ccc3c(C)cc(=O)oc3c2)cc1)C1CCS(=O)(=O)C1` (stereo not drawn) to `Cc1cc(=O)oc2ccc(OCC(=O)O)cc12`, the activation falls from 1.82% to -5.16%.

Compared with `Cc1cccc2nc(CSc3nc4[nH]ncc4c(=O)n3-c3cccc(Cl)c3)cc(=O)n12`, `Fc1cccc(CSc2nnc3ccc(-c4ccncc4)nn23)c1` is higher in activation: 2.86% for the first, 4.81% for the second.

First: Cc1ccccc1N1CCN(C2CCCN(C(=O)c3cn4c(C)cccc4n3)C2)CC1 (stereo not drawn)
Second: COc1ccc(-n2nc(C(=O)NCC(=O)N3CCN(c4ccccc4OC)CC3)c3ccccc3c2=O)c(OC)c1
The activation of the first is lower: 1.46% for the first, 3.01% for the second.

Going from `O=C(CCN1C(=O)[C@H]2CC=CC[C@H]2C1=O)NCc1nc(-c2ccccc2)no1` to `O=C(COC(=O)c1ccc2c(c1)OCCO2)NCc1ccccc1Cl`, the activation falls from 1.79% to -0.15%.

Going from `CC(=O)N1CC(C)c2scc(C)[n+]2-c2ccccc21` (stereo not drawn) to `COc1ccc2ccccc2c1/C=N/NC(=O)c1cc(C)[nH]n1`, the activation rises from -2.51% to 39%.

First: O=C(Nc1nnc(C2CC2)s1)c1ccccn1
Second: Cc1cc(C(=O)Nc2nnc(C3CC3)s2)c(C)s1
The activation of the first is lower: -1.71% for the first, 23.6% for the second.

First: CCCCOc1ccc(NC(=O)CSCC(=O)OCC)cc1
Second: COc1ccc(CC(=O)OC(C)C(=O)Nc2ccc(S(N)(=O)=O)cc2)cc1 (stereo not drawn)
The activation of the first is lower: -0.97% for the first, 0.17% for the second.

First: Cc1[nH]c2ccccc2c1/C=N/NC(=O)CNC(=O)c1ccc2c(c1)OCO2
Second: O=C(Cc1ccc([N+](=O)[O-])cc1)N/N=C/c1ccco1
The activation of the first is higher: 18.3% for the first, 1.25% for the second.

Going from `CCCCN(CC(=O)NC(C)(C)C)C(=O)C(=O)Nc1ccc2c(c1)OCCO2` to `Cc1ccc(C)c(NC(=O)COC(=O)Cn2c(C)csc2=O)c1`, the activation falls from 7.49% to 2.35%.

Going from `Cc1cc(=O)oc2cc(OCC(=O)N3CCN(c4ccc(F)cc4)CC3)c(Cl)cc12` to `COc1ccc2oc(=O)cc(-c3cc4ccccc4o3)c2c1`, the activation rises from -0.42% to 18.4%.

First: CC(C)NC(=S)Nc1cccc2cnccc12
Second: Cc1cc2nc(-c3ccc(NC(=O)c4cccnc4)cc3)oc2cc1C
The activation of the first is higher: 15% for the first, -6.99% for the second.

Compared with `COCCSc1nnc(NC(=O)CCS(=O)(=O)Cc2ccccc2)s1`, `O=C(CSc1nc(O)c(Cc2ccccc2)c(=O)[nH]1)Nc1nc2c(s1)CCCC2` is lower in activation: 22.7% for the first, 1.1% for the second.

Going from `COc1ccc(-c2ccc3nnc(SCC(=O)Nc4ccc(NC(C)=O)cc4)n3n2)cc1` to `Cc1ccc2nc(-c3ccc(NC(=O)c4cccnc4)cc3)oc2c1`, the activation falls from 3.13% to -9.23%.

Compared with `Fc1ccc(-c2ccc(NCCN3CCOCC3)nn2)cc1`, `Fc1ccccc1/C=N/n1c(-c2cccnc2)n[nH]c1=S` is higher in activation: 2.58% for the first, 5.29% for the second.

First: O=C(N/N=C/c1ccco1)c1csc2c1CCCC2
Second: Cc1ccsc1C(=O)NC1CCCCC1C (stereo not drawn)
The activation of the first is higher: 8.16% for the first, -0.06% for the second.

First: COc1ccc(N(Cc2ccc(N(C)C)cc2)C(=O)c2ccc(S(C)(=O)=O)cc2)cc1
Second: CCOc1ccc(S(=O)(=O)Nc2nc3cc(OC)ccc3s2)cc1
The activation of the first is lower: -2.92% for the first, -1.36% for the second.

Compared with `Cc1cc(C)c(C#N)c(Nc2cccc(Br)c2)n1`, `COCc1cc(C)nc(SCC(=O)Nc2cccc(C)c2)c1C#N` is lower in activation: 19.3% for the first, 2.83% for the second.

First: COc1cc(/C=N\NC(=O)c2nonc2N)c(OC)cc1Br
Second: COc1cc(/C=N/Nc2nn3cnnc3c3ccccc23)cc(OC)c1OC
The activation of the first is lower: 15.2% for the first, 38.4% for the second.

First: c1ccc(C2=Nc3cccc4cccc(c34)N2)cc1
Second: S=c1[nH]nc(-c2ccncc2)n1/N=C/c1ccccc1Cl
The activation of the first is higher: 19.3% for the first, 4.63% for the second.

Going from `COc1ccc(CN2CN(C3CCCC3)CSC2=S)cc1` to `COc1ccc2nc(NC(=O)NC3CCCCC3)sc2c1`, the activation rises from -1.37% to 5.23%.

Going from `COCc1c(C(=O)OCC(=O)Nc2ccc(OC(F)F)cc2)oc2ccccc12` to `Cc1noc(C)c1CSCC(=O)Nc1nc2ccc(Oc3ccccc3)cc2s1`, the activation rises from -0.02% to 17.8%.

Going from `CCC(CC)COC(=O)C1=C(C)NC(=O)NC1c1ccc([N+](=O)[O-])cc1` (stereo not drawn) to `COc1ccc2nc(NC(=O)[C@@H]3CCCN3C(=O)c3cccs3)sc2c1`, the activation rises from -3.02% to 23.1%.

With `c1c2c(cc3sc(N4CCCCC4)nc13)OCCO2` the activation was -13.2%.

With `Cc1cccc(NC(=O)Nc2ccc3c(c2)OCO3)n1` the activation was 180% (active).
With `Cc1ccc2nc(-c3ccccn3)cc(C(=O)Nc3ccc4c(c3)OCO4)c2c1` the activation was 47.8% (active).
In the case of `O=C(Nc1cccnc1)c1ccc2c(c1)OCO2`, the activation is reported as 51.4% (active).
`CC(C)C(=O)Nc1cccc(C(=O)Nc2ccc3c(c2)OCO3)c1` was tested, and the activation was 56% (active).
For `O=C(Nc1nnc(C2CC2)s1)c1cc(Cl)sc1Cl`, the activation was 63.3% (active).
For `COCCNC(=S)N/N=C/c1c(C)[nH]c2ccccc12`, the activation was 47.6% (active).
`Cc1nc(COc2cc3oc(=O)cc(C)c3cc2Cl)cs1` was tested, and the activation was 48.1% (active).
For `O=C(N/N=C/c1ccco1)c1ccc(C(=O)N/N=C/c2ccco2)o1`, the activation was 86% (active).
For `COCc1cc(C)nc(Nc2cc(C)ccc2C)c1C#N`, the activation was 52.2% (active).
With `COc1cc(/C=N/N=C(\N)c2nonc2N)cc(OC)c1OC` the activation was 91.3% (active).
In the case of `Brc1ccc(C2CC(c3ccccc3)=Nc3ccccc3N2)cc1` (stereo not drawn), the activation is reported as 104% (active).
With `CC(=O)Nc1ccc(-c2nc3ccccc3o2)cc1` the activation was 80.5% (active).
`S=c1[nH]nc(-c2cc(-c3ccccc3)n[nH]2)n1/N=C/c1c2ccccc2cc2ccccc12` was tested, and the activation was 63.2% (active).
For `COc1ccc2nc(Nc3nc(-c4ccncc4)cs3)sc2c1`, the activation was 107% (active).
With `COc1ccc2nc(Nc3nc4cc5c(cc4s3)OCCO5)sc2c1` the activation was 53.1% (active).
For `COc1ccc2nc(Nc3nc(-c4cc5ccccc5oc4=O)cs3)sc2c1`, the activation was 56.3% (active).
